Consider seven molecules from PubChem BioAssay (Tox21).

Records with an inconclusive call do not appear. Calls of active or inactive are those of the source. Unless noted, the call rests on the fitted dose curve; in most records, active means well fitted curve in the direction sought with a large enough effect in the repeat runs; inconclusive means weak or mixed curves; inactive means no such curve, though single readings can be large; an effect the other way counts as inactive or inconclusive.

Experiment [1] can be described thus: qHTS assay for small molecules that induce genotoxicity in human embryonic kidney cells expressing luciferase-tagged ATAD5 (AID 651632). Further: nearly all actives have a fitted effect of over 15% in size. Further: potency means the concentration at half of the fitted maximal effect. An outline of the steps: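 ATAD5-luc HEK293T, 2,000 cells/well; cpd or DMSO pin-transferred; 16 hr, 37C/5% CO2; Amplite 30 min RT; luminescence.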
Experiment [2] is described as follows: qHTS assay for small molecule agonists of the p53 signaling pathway - cell viability (AID 651633; calls by dose curve;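 further: p53RE-bla HCT reporter cells with a stable beta-lactamase p53 reporter; series mostly up to about 83 µM; nearly all actives have a fitted effect of over 30% in size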). The method in brief:
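p53RE-bla cells were treated with compound for 16 hours at 37 C. Cytotoxicity was then measured as CellTiter-Glo luminescence after 30 min at room temperature.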

Experiment [3] is described as follows: qHTS assay for small molecule disruptors of the mitochondrial membrane potential - cell viability (AID 720634; calls by dose curve;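 further: human HepG2 liver cancer cells; series mostly up to about 83 µM; nearly all actives have a fitted effect of over 20% in size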). The method in brief: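 Cells: HepG2, 2,000/well, attached overnight. Compound 1 hr, 37 C/5% CO2. +m-MPI dye, +CellTiter-Glo 30 min RT. Readout: luminescence (ATP).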
Experiment [4] in a line: qHTS assay to test for compound auto fluorescence at 535 nm (green) in HepG2 cells (AID 720675). Background: Quantitative high-throughput screening tests each substance at several concentrations.
Experiment [5] in a line: qHTS assay to test for compound auto fluorescence at 460 nm (blue) in HEK293 cells (AID 720678). The method in brief:
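Cells were seeded and left to adhere for 4-5 hr at 37C. Compounds were then pin-transferred. After an overnight incubation at 37C under 5% CO2, intrinsic fluorescence at 405/460 nm was measured and referenced to triamterene.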

Experiment [6] in a line: qHTS assay to test for compound auto fluorescence at 590 nm (red) in HEK293 cells (AID 720679). The method in brief:
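Each well held 2,000 HEK293 cells in medium containing 10% dialyzed FBS. Following 4-5 hr attachment at 37C, 23 nL test compound or DMSO was added; plates sat overnight, and red fluorescence (540/590nm) was recorded.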

A short description of experiment [7]: qHTS assay to test for compound auto fluorescence at 460 nm (blue) in HEK293 cell free culture (AID 720681). An outline of the steps:
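Compounds were added to cell-free DMEM with 10% FBS and fluorescence read directly. The blue channel used 405 nm excitation and 460 nm emission, with triamterene as the reference fluorophore.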

Experiment [8] is described as follows: qHTS assay to test for compound auto fluorescence at 535 nm (green) in HEK293 cell free culture (AID 720682). An outline of the steps:
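Green-label autofluorescence (485 nm excitation, 535 nm emission) measured on compound added to cell-free culture medium (DMEM, 10% FBS). Output is expressed relative to fluorescein.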

Experiment [9] in a line: qHTS assay to test for compound auto fluorescence at 590 nm (red) in HepG2 cell free culture (AID 720684). The method in brief: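 Compound was pinned into wells holding MEM with 10% FBS and no cells, and red fluorescence was read at Ex/Em 540/590 nm. Signal is expressed as auto fluorescence equivalency relative to Rose Bengal sodium.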
The nature of experiment [10]: qHTS assay to test for compound auto fluorescence at 460 nm (blue) in HepG2 cell free culture (AID 720685). An outline of the steps:
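Compound (23 nL) or DMSO pinned into cell-free MEM with 10% FBS; blue fluorescence read at 405/460 nm excitation/emission, expressed as auto-fluorescence equivalency to triamterene.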

A short description of experiment [11]: qHTS assay to test for compound auto fluorescence at 535 nm (green) in HepG2 cell free culture (AID 720686).
Experiment [12] is described as follows: qHTS assay to test for compound auto fluorescence at 460 nm (blue) in HepG2 cells (AID 720687). The method in brief:
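HepG2 cells in MEM with 10% FBS, attached overnight at 37 C, were exposed to compound or DMSO for 1 hr at 37 C, 5% CO2. Blue fluorescence was read at 405/460 nm, with triamterene as reference fluorophore.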

A short description of experiment [13]: qHTS assay for identifying genotoxic compounds that show differential cytotoxicity against isogenic chicken DT40 cell lines with known DNA damage response pathways - wild type cell line (AID 743012). Further: nearly all actives have a fitted effect of over 60% in size. Further: potency means the concentration at half of the fitted maximal effect. The method in brief:
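Wild type DT40, 300 cells/well, ~0.5 h settle at 37 C/5% CO2; compounds in DMSO added by pintool; 40 h at 37 C/5% CO2; CellTiter-Glo, 30 min RT; luminescence.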

The nature of experiment [14]: qHTS assay for identifying genotoxic compounds that show differential cytotoxicity against isogenic chicken DT40 cell lines with known DNA damage response pathways - Rad54/Ku70 mutant cell line (AID 743015). Further: nearly all actives have a fitted effect of over 60% in size. Further: potency means the concentration at half of the fitted maximal effect.
Experiment [15] can be described thus: qHTS assay to identify small molecule antagonists of the androgen receptor (AR) signaling pathway - cell viability counter screen (AID 743033; further: nearly all actives have a fitted effect of over 45% in size).
Experiment [16] is described as follows: qHTS assay to identify small molecule antagonists of the androgen receptor (AR) signaling pathway using the MDA cell line - cell viability counter screen (AID 743041; further: nearly all actives have a fitted effect of over 45% in size). The method in brief:
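MDA-kb2 AR-luc cells (MMTV-luciferase, AR/GR responsive) treated with compounds plus R1881 agonist for 16 h at 37C. CellTiter-Fluor added at 15.5 h; fluorescence read after 30 min in the same wells.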

In the next experiment the target is Aromatase (Homo sapiens) (UniProt P11511). The experiment in a line: qHTS assay to identify aromatase inhibitors (AID 743083). Further: nearly all actives have a fitted effect of over 55% in size. Further: potency means the concentration at half of the fitted maximal effect.
A short description of experiment [17]: qHTS assay to identify aromatase inhibitors - cell viability counter screen (AID 743084).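 Further: cells stimulated with testosterone during compound exposure; nearly all actives have a fitted effect of over 55% in size.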 Further: potency means the concentration at half of the fitted maximal effect.
Experiment [18] concerns the target Aryl hydrocarbon receptor (Homo sapiens) (UniProt P35869). Put plainly: qHTS assay to identify small molecule that activate the aryl hydrocarbon receptor (AhR) signaling pathway (AID 743085). Further: nearly all actives have a fitted effect of over 15% in size. Further: potency means the concentration at half of the fitted maximal effect. An outline of the steps:
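HepG2 cells stably carrying a 20-DRE firefly luciferase reporter (HG2L7.5c1) treated with compound for 24 hr at 37C. Luciferase read by ONE-Glo luminescence, with CellTiter-Fluor viability read first.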

The nature of experiment [19]: qHTS assay to identify small molecule antagonists of the estrogen receptor alpha (ER-alpha) signaling pathway - cell viability counter screen (AID 743074; calls by dose curve;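 further: HEK293 cells carrying ER-alpha-UAS-bla reporter stimulated with 17beta-estradiol; nearly all actives have a fitted effect of over 45% in size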).

Sequence of Aryl hydrocarbon receptor (Homo sapiens) (P35869 whole entry, looked up): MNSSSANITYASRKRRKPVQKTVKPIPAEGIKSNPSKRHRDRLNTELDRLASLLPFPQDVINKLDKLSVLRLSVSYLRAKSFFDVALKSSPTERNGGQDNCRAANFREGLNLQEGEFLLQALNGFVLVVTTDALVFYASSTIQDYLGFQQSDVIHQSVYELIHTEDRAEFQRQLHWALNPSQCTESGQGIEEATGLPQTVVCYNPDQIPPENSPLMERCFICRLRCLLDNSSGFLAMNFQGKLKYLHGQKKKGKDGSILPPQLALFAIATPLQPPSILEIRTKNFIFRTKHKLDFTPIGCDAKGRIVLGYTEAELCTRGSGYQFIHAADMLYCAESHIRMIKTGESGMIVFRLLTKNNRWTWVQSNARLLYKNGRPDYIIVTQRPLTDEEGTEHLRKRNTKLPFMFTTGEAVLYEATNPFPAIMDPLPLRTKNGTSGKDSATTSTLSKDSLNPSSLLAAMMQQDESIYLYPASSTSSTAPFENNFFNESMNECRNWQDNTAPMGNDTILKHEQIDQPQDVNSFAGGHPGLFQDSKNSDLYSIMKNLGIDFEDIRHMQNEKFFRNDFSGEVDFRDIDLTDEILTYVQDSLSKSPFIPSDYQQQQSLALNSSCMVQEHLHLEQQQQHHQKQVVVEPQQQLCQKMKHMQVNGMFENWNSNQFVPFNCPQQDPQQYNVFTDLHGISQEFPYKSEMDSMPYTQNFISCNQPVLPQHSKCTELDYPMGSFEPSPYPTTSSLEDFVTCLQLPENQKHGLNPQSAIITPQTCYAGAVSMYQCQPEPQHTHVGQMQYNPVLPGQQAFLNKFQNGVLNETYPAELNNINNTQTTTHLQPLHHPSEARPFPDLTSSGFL
Sequence of Aromatase (Homo sapiens) (P11511 whole entry, looked up): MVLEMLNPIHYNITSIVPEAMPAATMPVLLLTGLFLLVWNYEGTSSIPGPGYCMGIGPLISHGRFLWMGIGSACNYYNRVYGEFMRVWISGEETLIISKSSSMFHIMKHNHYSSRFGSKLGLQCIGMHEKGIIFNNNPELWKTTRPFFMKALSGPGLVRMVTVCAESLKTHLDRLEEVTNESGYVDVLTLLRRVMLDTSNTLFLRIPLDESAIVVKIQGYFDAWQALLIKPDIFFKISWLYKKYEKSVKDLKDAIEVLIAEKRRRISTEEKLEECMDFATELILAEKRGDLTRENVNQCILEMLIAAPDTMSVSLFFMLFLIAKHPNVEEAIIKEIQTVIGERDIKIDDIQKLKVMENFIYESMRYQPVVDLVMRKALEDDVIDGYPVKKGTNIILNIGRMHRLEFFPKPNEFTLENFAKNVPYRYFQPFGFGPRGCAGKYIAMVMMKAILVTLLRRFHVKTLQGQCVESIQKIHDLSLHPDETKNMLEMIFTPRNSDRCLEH

For `C1CN(P2(N3CC3)=NP(N3CC3)(N3CC3)=NP(N3CC3)(N3CC3)=N2)CCO1` (centres undefined), the Potency result in [1], in experiment [2], in experiment [3], in [4], in experiment [5] and in experiment [7] was “inactive” throughout. In addition, the Potency entry in experiment [8], in [10], in experiment [11], in [12], in [15] and in experiment [16] was “inactive” throughout. For the same molecule, the Potency result (with Aromatase (Homo sapiens); in experiment [17]; in experiment [18]) was “inactive” in each case. For the same molecule, the molecule was called inactive in [6] and in experiment [9]. Also, the values for the Potency in [13] and in [14] were 3.76 µM (active) and 8.41 µM (active), respectively.

As for `C[C@]12CC[C@@H]3c4ccc(OC(=O)N(CCCl)CCCl)cc4CC[C@H]3[C@@H]1CC[C@@H]2OP(=O)(O)O`, the Potency entry in experiment [1], in experiment [2], in experiment [3], in [4], in [5] and in experiment [7] was “inactive” throughout. Moreover, the Potency entry in experiment [8], in experiment [10], in experiment [11], in experiment [12], in experiment [13] and in [14] was “inactive” throughout. Besides, the Potency entry (in experiment [15]; in [16]; in [19]; with Aromatase (Homo sapiens); in experiment [17]; in [18]) was “inactive” in each case. Also, the outcome in experiment [6] and in [9] was inactive.

As for `CCCSc1cc(OC)c(CCN)cc1OC`, the Potency entry in experiment [2], in experiment [3], in [4], in [7], in experiment [10] and in experiment [11] was “inactive” throughout. For the same molecule, the Potency entry in [12], in [15] and in experiment [19] was “inactive” each time. In addition, the result in experiment [6] and in [9] was inactive. The Potency in [13] is 0.183 µM (active); in [14], 0.258 µM (active); with Aromatase (Homo sapiens), 32.5 µM (active); in experiment [18], 29 µM (active).

Regarding `CC(C)[C@H]1C(=O)N2CCC[C@H]2[C@]2(O)O[C@](NC(=O)[C@@H]3C[C@@H]4c5cccc6[nH]cc(c56)C[C@H]4N(C)C3)(C(C)C)C(=O)N12`, the Potency entry in experiment [1], in experiment [2], in experiment [3], in [4], in experiment [5] and in experiment [7] was “inactive” throughout. Further, the Potency result in [8], in experiment [10], in [11], in experiment [12], in experiment [15] and in experiment [19] was “inactive” in each case. Moreover, the Potency result (with Aromatase (Homo sapiens); in experiment [17]; in experiment [18]) was “inactive” each time. The molecule was classed as inactive in experiment [6] and in [9]. The Potency is 29.8 µM (active) in experiment [13] and 26.6 µM (active) in [14].

With `O=C1C=C2C=C[C@@H]3C[C@@]2(O1)[C@H]1CCCCN31`, the Potency was 6.68 µM (active) in [1]; 7.5 µM (active) in experiment [13]; 5.96 µM (active) in experiment [14]; 13.3 µM (active) in the experiment with Aromatase (Homo sapiens); 23.7 µM (active) in experiment [17]. Moreover, the Potency entry in [2], in experiment [3], in [4], in experiment [7], in experiment [8] and in experiment [10] was “inactive” each time. Moreover, the Potency result in experiment [11], in experiment [12], in experiment [15], in experiment [19] and in experiment [18] was “inactive” in each case. For the same molecule, the result in experiment [6] and in experiment [9] was inactive.

`CCNC1(c2cccs2)CCCCC1=O` (centres undefined): the Potency result in experiment [1], in [2], in [3], in experiment [4], in [5] and in [7] was “inactive” in each case. Also, the Potency result in experiment [8], in [10], in experiment [11], in [12], in experiment [13] and in [14] was “inactive” throughout. Further, the Potency result (in experiment [15]; in experiment [16]; in experiment [19]; with Aromatase (Homo sapiens); in [17]; in experiment [18]) was “inactive” throughout. In addition, the call in experiment [6] and in experiment [9] was inactive.

`CC(C)C[C@H]1C(=O)N2CCC[C@H]2[C@]2(O)O[C@](NC(=O)[C@@H]3C[C@@H]4c5cccc6[nH]cc(c56)C[C@H]4N(C)C3)(C(C)C)C(=O)N12`: the Potency result in [1], in [2], in experiment [3], in experiment [4], in experiment [7] and in experiment [8] was “inactive” in each case. The Potency entry in [10], in [11], in [12], in experiment [15], in experiment [16] and in experiment [19] was “inactive” each time. Further, the Potency result (with Aromatase (Homo sapiens); in experiment [17]) was “inactive” throughout. Also, the molecule was classed as inactive in [6] and in experiment [9]. Also, the Potency in [13] and in [14] was 29.8 µM (active) each time.
